Assay outcomes (PubChem BioAssay)
The list is not random: actives were taken first. Their share in the collection is about 1.3%.
FEN1 inh – blocks human flap endonuclease 1; Recombinant FEN1 flap cleavage, fluorescence, 15 min; P39748; Potency, µM (series often up to 114 µM), without a hit: at the highest dose activity change, negative = inhibition, actives largely listed as inhibitors; 0.35% of 390,000 active; AID 588795; also: potency is read from the fitted curve at half-maximal effect; % is scaled to controls: 0 for no effect and ±100 for the full control effect; nearly all actives have a fitted effect of over 65% in size
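Nuclease activity of 10 nM FEN1 was measured after 15 min of room-temperature exposure to titrated compounds, by adding 50 nM flap substrate and reading plates at 0 and 15 min.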
Pin1 inhibitor – blocks the human prolyl isomerase Pin1; AID 504891; Potency, µM (doses to about 115 µM), without a hit: at the highest dose activity, negative = inhibition, most hits filed as inhibitors; 0.009% of 390,000 active; Pin1 FP peptide displacement, HiFluor488, 10 min; Q13526; active = well fitted inhibition curve with a large enough effect in the polarisation, with a control signal flat, not every such curve was filed as active; inconclusive = small, poorly fitted or top-dose-only effect, or effect the other way, or a change in a side signal; inactive = no such curve, though single readings can be large or run the other way; the % refers to the polarisation; also: potency is read from the fitted curve at half-maximal effect; % is scaled to controls: 0 for no effect and ±100 for the full control effect
Target sequence (Q13526 whole entry, looked up): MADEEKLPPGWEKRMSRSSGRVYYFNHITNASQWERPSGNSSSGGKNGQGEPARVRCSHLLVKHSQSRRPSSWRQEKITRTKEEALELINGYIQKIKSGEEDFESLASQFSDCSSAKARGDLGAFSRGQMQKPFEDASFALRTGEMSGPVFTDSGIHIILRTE
Tb PGK inh – T. brucei PGK inhibition | PGK/GAPDH coupled, Kinase-Glo luminescence, 60 min | 0.043% of 380,000 active | Potency, µM (highest dose often 57.5 µM), for inactives: top-dose activity change, negative = inhibition, usual class: inhibitors; also: potency is read from the fitted curve at half-maximal effect; % is scaled to controls: 0 for no effect and ±100 for the full control effect; nearly all actives have a fitted effect of over 60% in size
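Luminescent ATP detection (Kinase-Glo Plus) follows a 60-minute room-temperature incubation, with wells lacking PGK as controls. Buffer: 100 mM TEA (pH 7.6), 5 mM MgCl2, 0.01% Tween-20. Coupling enzyme GAPDH (100 nM final) supplies unstable 1,3-BPG in-well.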
PI5P4Ka inh – inhibitors of human PI5P4K alpha; P48426; max response, %; PI5P4Kalpha enzyme, ADP-Glo luminescence, 60 min; hits give low values; 1.2% of 330,000 active; AID 652105; active = max response of -50% or lower; inconclusive = between -30% and -50%; inactive = -30% or higher; also: value at the top dose of about 77 µM; % is scaled to controls: 0 for no effect and ±100 for the full control effect
Target sequence (P48426 whole entry, looked up): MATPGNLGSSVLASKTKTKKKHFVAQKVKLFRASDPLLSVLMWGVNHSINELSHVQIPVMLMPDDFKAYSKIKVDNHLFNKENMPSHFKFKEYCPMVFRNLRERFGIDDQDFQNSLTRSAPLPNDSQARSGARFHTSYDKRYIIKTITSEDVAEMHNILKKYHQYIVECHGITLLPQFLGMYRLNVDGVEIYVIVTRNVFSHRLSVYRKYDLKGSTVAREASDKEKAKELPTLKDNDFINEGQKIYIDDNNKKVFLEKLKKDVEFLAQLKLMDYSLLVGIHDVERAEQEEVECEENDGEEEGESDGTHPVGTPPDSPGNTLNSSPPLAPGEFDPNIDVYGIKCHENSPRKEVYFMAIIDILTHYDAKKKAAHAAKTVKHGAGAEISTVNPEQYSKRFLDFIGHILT
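qHTS, 1536-well: enzyme/substrate mix, compound by pin tool, 5 microM ATP final; RT 60 min; ADP-Glo reagents 1 (45 min) then 2 (30 min); luminescence.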
WRN helicase inh – blocks human WRN helicase | Q14191 | WRN helicase unwinding, fluorescent forked duplex, kinetic | Potency, µM (titrated, usually from 114 µM), inactives show top-dose activity change, negative = inhibition, most hits filed as inhibitors | 0.46% of 360,000 active | AID 651768; also: potency is read from the fitted curve at half-maximal effect; % is scaled to controls: 0 for no effect and ±100 for the full control effect; nearly all actives have a fitted effect of over 55% in size
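Kinetic fluorescence helicase assay: unwinding of a quenched forked DNA duplex (100 nM final) with 2 mM ATP final raises red fluorescence (525/598 nm). Compounds sat 15 min at room temperature with 20 nM WRN beforehand.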
GRP78 ERSR act – induces the endoplasmic reticulum stress response in human glioma cells. U87-MG GRP78 promoter luciferase reporter, 16 h. Potency, µM, for inactives: at the highest dose activation, most hits filed as activators. 0.02% of 420,000 active. AID 602332; also: potency is read from the fitted curve at half-maximal effect; series mostly up to about 76 µM; % of control where 0% means no effect; nearly all actives have a fitted effect of over 35% in size
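Stably transfected U87-MG glioma cells carrying a GRP78-based luciferase sensor; 16 h compound incubation. Luminescence end-point read 10 min after Bright-Glo addition at room temperature.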
ADP-Glo interf – counter-screen for PI5P4K inhibitors: ADP-Glo detection interference, no enzyme; shares compounds with PI5P4Ka inh; ADP-Glo detection counter-screen, luciferase luminescence, no enzyme; Potency, µM (series often up to 76.9 µM), without a hit: at the top dose activity change, negative = inhibition, hits mostly inhibitors; 1,100 tested, under 10 active; AID 743285
The depositor's hits bear a star; i = inactive; ? = inconclusive; · = no result shown; [ ] = another dose, or the depositor's remark. Unless noted, calls follow the shape of the dose curve; as a rule, active = well fitted curve in the direction sought with a large enough effect; inconclusive = small, poorly fitted or top-dose-only effect, or another doubt; inactive = no such curve, though single readings can be large; an effect the other way counts as inactive or inconclusive.

SMILES	FEN1 inh	Pin1 inhibitor	Tb PGK inh	PI5P4Ka inh	WRN helicase inh	GRP78 ERSR act	ADP-Glo interf
CCN1CCN(Cc2ccc(NC(=O)c3ccc(C)c(NC(=O)c4cc(-c5ccc(Br)cc5)n[nH]4)c3)cc2C(F)(F)F)CC1	-1%	0%	-1%	-57*	4%	-12%	0%
Cc1ccc2c(c1)CN(CCNC(=O)c1cccc(Cn3cccn3)c1)CC(C)O2 (stereo not given)	·	·	·	·	·	-1%	·
O=C(c1ccco1)N1CCN(C(=O)c2ccc(-c3ccc([N+](=O)[O-])cc3)o2)CC1	79µM*	·	-12%	-74*	?	-2%	3%
O=C(Cc1cccs1)Nc1ccc(N2CCOCC2)cc1	-2%	6%	-13%	-53*	-21%[57.1 µM]	-2%	-8%
Cc1ccc2c(c1)N(C)/C(=C/c1cccc[n+]1CCO)S2	-21%	3%	-2%	1	-2%	-3%	·
O=C(Nc1nc(-c2ccco2)c(-c2ccco2)s1)C1CC(=O)N(c2ccc3c(c2)OCCO3)C1 (stereo not given)	?	?	-16%	-76*	13µM*	-11%	3%
O=C(O)Cc1nc(-c2cccnc2)sc1-c1ccc(Br)cc1	1%	0%	13%	-61*	-28%	-6%	-7%
CCCCNC(=O)C1(C)CCC(=O)N1c1cc(C(C)(C)C)nn1C (stereo not given)	·	·	·	4	4%	-4%	2%
CCOc1cc(/C=C\c2nc(O)c([N+](=O)[O-])c(=O)[nH]2)ccc1OC(C)CC (stereo not given)	-4%	-1%	·	?	-17%	-2%	·
Cc1cc(C)c(C)c(S(=O)(=O)N[C@@H](C)C(=O)OCc2cc(=O)n3cc(Br)ccc3n2)c1C	6%	?	4%	-52*	-5%[11.6 µM]	-5%	-2%
O=C(Nc1ccc(N2CCOCC2)cc1N1CCOCC1)c1ccc([N+](=O)[O-])cc1	6%	0%	2%	5	-19%	-1%	·
COc1cc(OC)c2nc(-c3cc4c(c(OC)c3)OCCN(C(=O)C(C)c3n[nH]c(=O)c5ccccc35)C4)cc(C)c2c1 (stereo not given)	·	·	·	·	·	-3%	·
CSc1cc2c(s1)c1cnn(Cc3ccccc3F)c(=O)c1n2C	·	3%	·	·	·	·	·
COC(=O)Nc1ccc(S(=O)(=O)N2CCC(C(=O)N3CCC(C)CC3)CC2)cc1	-3%	-16%	1%	-80*	-19%	-2%	0%
CC[C@]1(O)C[C@H]2CN(CCC3=c4ccccc4=N[C]3[C@@](C(=O)OC)(c3cc4c(cc3OC)N(C)[C@H]3[C@@](O)(C(N)=O)[C@H](O)[C@]5(CC)C=CCN6CC[C@]43[C@@H]65)C2)C1	·	·	·	·	·	-5%	·
CS(=O)(=O)Nc1ccc(C2=NN(C(=O)c3ccco3)C(c3cccc(F)c3)C2)cc1 (stereo not given)	-13%	2%	-11%	-65*	-12%	7%	0%
Nc1nc(Nc2ccc(Cl)cc2)nc(NCc2ccco2)c1[N+](=O)[O-]	-2%	-2%	i	-54*	?	?	-2%
O=C(COC(=O)c1ccc([N+](=O)[O-])o1)Nc1cccc2ccccc12	?	-7%	1%	4	-5%	1%	·
Cc1cc(C(=O)Nc2ccccc2-c2nc(CNC(=O)c3cscn3)c(C)o2)c(C)o1	·	·	·	·	·	2%	·
Cc1cc2ccccc2nc1SCC(=O)NC1CCCC1	-5%	1%	-10%	-65*	-31%	-4%	6%
N#Cc1nc(Nc2cc(F)cc(F)c2)nc(Nc2cc(F)cc(F)c2)n1	·	47%	·	·	·	·	·
COc1ccc(NC(=O)/C(C#N)=C\c2cc(C)n(-c3ccc(Oc4ccc([N+](=O)[O-])cn4)cc3)c2C)cc1	3%	-1%	-10%	-19	7%	-6%	·
CC(C)Sc1nc(N2CCOCC2)c2c(c1C#N)CC(C)(C)N(C)C2	1%	-11%	3%	-53*	?	-4%	1%
Cc1ccc(-c2ccc(CN3C(C)C(=O)N(Cc4cn(Cc5ccco5)nn4)CCS3(=O)=O)cc2)c(C)c1 (stereo not given)	·	·	·	-53*	-7%	-4%	-2%
O=C(NC1CCCCC1)C(c1ccnc2ccccc12)n1c(=O)c(-c2ccco2)nc2ccccc21 (stereo not given)	·	·	·	-78*	-6%	·	-5%
SMILES	FEN1 inh	Pin1 inhibitor	Tb PGK inh	PI5P4Ka inh	WRN helicase inh	GRP78 ERSR act	ADP-Glo interf
CCOC(=O)Cc1cc(=O)n2[nH]c(-c3ccccc3)c(-c3ccccc3)c2n1	0%	19%	-1%	-50*	?	0%	3%
O=C(c1cnsn1)N1CCOc2ccc(C(O)C(c3ccccc3)c3ccccc3)cc2C1 (stereo not given)	·	·	·	·	·	-5%	·
COc1ccc(C2Nc3ccccc3C(=O)N2Cc2ccccc2)cc1COc1ccccc1OC (stereo not given)	·	8%	·	·	·	·	·
CC(C)C(C(=O)O)N1C(=O)/C(=C/c2cccn2C)SC1=S (stereo not given)	-4%	?	i	0	-1%	0%	·
COCCN(C(=O)COC(=O)c1cc2c(s1)CCCC2)c1c(N)n(Cc2ccccc2)c(=O)[nH]c1=O	0%	8%	1%	-56*	-16%[11.6 µM]	-3%	-3%
COc1ccc(OC)c(NC(=O)CN(Cc2ccc(F)cc2)C2CCCCC2)c1	4%	?	2%	-58*	-9%	-5%	-3%
S=C(NCc1ccccc1)N1CCc2ccccc2C1	0%	2%	6%	-93*	-5%	-1%	6%
O=C(Nc1nnc(COc2ccc(Cl)cc2)s1)c1cccs1	13%	6%	i	-57*	-31%	-4%	0%
NC(=O)c1ccc(-n2c(CCC(=O)O)ccc2-c2cccs2)cc1	-3%	0%	0%	-80*	-6%	0%	2%
Cc1ccccc1N=C1NC(=O)/C(=C/c2cccnc2)S1	-11%	0%	3%	?	-9%	-1%	·
Cc1cc(Cl)ccc1Oc1ccc(C(N)=O)cc1[N+](=O)[O-]	2%	-7%	-4%	9	4%	-5%	·
O=C(NCc1nnc2n1CCN(Cc1cc3c(cc1Cl)OCO3)CC2)c1cccc(F)c1	·	·	·	·	·	-9%	·
CCN(CC)CCNc1cccc2sc3ccccc3c(=O)c12	·	·	-2%	3	-1%	-4%	·
O=S1(=O)N=C(Oc2ccccc2F)c2ccccc21	·	0%	·	·	·	·	·
O=C(CSc1nc2ccc(Cl)cc2[nH]1)N1CCN(C(=O)c2ccco2)CC1	-2%	39%	0%	-65*	?	-5%	-6%
Cc1noc(C)c1CCC(=O)N1CCCC(CCC(=O)NCc2ccc(F)c(F)c2)C1 (stereo not given)	?	·	-27%	-61*	0%[11.6 µM]	-2%	1%
COc1cccc(CN2CCC3(CCC(CNC(=O)c4ccccc4)O3)CC2)c1 (stereo not given)	·	·	·	·	·	-3%	·
COc1ccc2oc(C(=O)Nc3ccc(N4CCOCC4)cc3)c(C)c2c1	-4%	-3%	-3%	-68*	?	1%	-1%
